# Laboratory results: the supplement of paper PMC6555819
# Legend:
# Experiment in all cases: PBM binding z-score (relative to random genomic background probes); higher = stronger binding; sequences stand for … in GC…GCGATTGACAGCGTAGAATGAAGG
# [1] = test system: FXR:RXRa (NR concentration 270 nM, RXRa partner concentration 90 nM)
# Method in brief: (§1)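 Antibodies against each partner of ligand-free nuclear receptor dimers (one per run) detected binding on custom Agilent 4×180K protein-binding microarrays after 1 h incubation. The double-stranded probes had 34-nt variable regions carrying direct-repeat seeds, single-nucleotide variants, half-site ablations and random human genomic background sequences. Binding z-scores, from regression-normalized fluorescence, use the random background probes as reference.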
# [2] = test system: LXRa:RXRa (NR concentration 270 nM, RXRa partner concentration 90 nM)
# Method in brief: as §1
# [3] = test system: LXRa homodimer (NR concentration 270 nM)
# Method in brief: as §1
# [4] = test system: LXRb:RXRa (NR concentration 270 nM, RXRa partner concentration 90 nM)
# Method in brief: as §1
# [5] = test system: LXRb homodimer (NR concentration 270 nM)
# Method in brief: as §1
# [6] = test system: PPARa:RXRa (NR concentration 270 nM, RXRa partner concentration 90 nM)
# Method in brief: as §1
# [7] = test system: PPARg:RXRa (NR concentration 180 nM, RXRa partner concentration 90 nM)
# Method in brief: as §1
# [8] = test system: PPARg:RXRa 270nM:90nM, anti-RXR (NR concentration 270 nM, RXRa partner concentration 90 nM)
# Method in brief: as §1
# [9] = test system: PPARg:RXRa 30nM:10nM, anti-RXR (NR concentration 30 nM, RXRa partner concentration 10 nM)
# Method in brief: as §1
# [10] = test system: PPARg:RXRa 90nM:30nM, anti-RXR (NR concentration 90 nM, RXRa partner concentration 30 nM)
# Method in brief: as §1
# [11] = test system: PPARg:RXRa DBDmut IVT, anti-RXR (DBD mutation: RXRa K156A/R161A, NR concentration 270 nM, RXRa partner concentration 90 nM)
# Method in brief: as §1
# [12] = test system: PPARg:RXRa IVT, anti-PPARg (NR concentration 270 nM, RXRa partner concentration 90 nM)
# Method in brief: as §1
# [13] = test system: PPARg DBDmut:RXRa IVT, anti-PPARg (DBD mutation: PPARg1 K132A/R137A, NR concentration 270 nM, RXRa partner concentration 90 nM)
# Method in brief: as §1
# [14] = test system: PPARg DBDmut IVT, anti-PPARg (DBD mutation: PPARg1 K132A/R137A, NR concentration 270 nM)
# Method in brief: as §1
# [15] = test system: PPARg homodimer (NR concentration 180 nM)
# Method in brief: as §1
# [16] = test system: PXR:RXRa (NR concentration 270 nM, RXRa partner concentration 90 nM)
# Method in brief: as §1
# [17] = test system: PXR homodimer (NR concentration 270 nM)
# Method in brief: as §1
# [18] = test system: RARa:RXR (NR concentration 270 nM, RXRa partner concentration 90 nM)
# Method in brief: as §1
# [19] = test system: RARa homodimer (NR concentration 270 nM)
# Method in brief: as §1
# [20] = test system: RARb:RXRa (NR concentration 270 nM, RXRa partner concentration 90 nM)
# Method in brief: as §1
Sequence,PBM binding z-score [1],PBM binding z-score [2],PBM binding z-score [3],PBM binding z-score [4],PBM binding z-score [5],PBM binding z-score [6],PBM binding z-score [7],PBM binding z-score [8],PBM binding z-score [9],PBM binding z-score [10],PBM binding z-score [11],PBM binding z-score [12],PBM binding z-score [13],PBM binding z-score [14],PBM binding z-score [15],PBM binding z-score [16],PBM binding z-score [17],PBM binding z-score [18],PBM binding z-score [19],PBM binding z-score [20]
AGAACGAGCGCAATGAGTTGATAGCACGGGTGGC,-0.384,-0.917,-0.672,-1.03,-0.728,-0.619,0.568,-0.754,-0.641,-0.779,-0.343,-0.563,0.051,-0.552,0.0308,-0.486,-0.247,-0.449,-0.49,-0.312
CCTACTGGGCCATCAGGTCATAGATATCAACGTT,1.22,0.89,0.812,1.18,-0.323,2.72,3.22,3.9,1.86,3.15,4.5,5.08,0.923,-0.119,1.49,1.15,0.269,1.87,0.283,1.99
TCTGCTAGGTCAGTTGGACAGCTAACGAGCTGCC,0.721,0.508,-0.846,-0.0468,0.424,1.12,0.413,1.36,1.23,1.21,2.28,2.83,0.449,0.399,-0.587,-0.183,-1.13,-0.205,-1.3,3.26
GCTTGTAGATCAAGGTTGAGAAAGACTAAGCTAA,-0.651,-0.5,-0.84,-0.489,-0.831,1.3,2.27,3.37,1.77,3,0.308,0.797,-0.562,-0.558,-0.108,-0.354,-0.235,-0.162,-0.337,-0.367
CGTCCAAGGTCAAGGTCAGTGAAAGAGACTCGAA,7.52,5.66,1.09,4.51,0.985,6.12,6.53,6.21,2.56,4.65,3.52,4.76,0.429,0.164,4.38,4.81,1.28,5.07,1.75,5.75
AGTCAAAGTTCACTAGGTAATGTAAGATTCAGCT,4.99,4.85,2.91,3.07,0.939,4.58,7.06,6.01,3.43,5.25,2.34,4.44,1.59,2.13,2.35,4.01,2.75,3.26,1.29,4.78
ATACGAAGGTGATCGTGAGGTCGTTGATACTAAC,1.79,1.18,0.283,0.729,-0.403,1.47,0.5,0.532,0.382,0.531,0.525,0.827,0.418,-0.452,0.589,2.82,1.23,2,0.134,1.29
